Reference: PubChem BioAssay (NCATS)
Results filed as inconclusive are left out. The source made the active and inactive calls. Unless noted, the call rests on the fitted dose curve; in most records, active means well fitted curve in the direction sought with a large enough effect; inconclusive means small, poorly fitted or top-dose-only effect, or another doubt; inactive means no such curve, though single readings can be large; an effect the other way counts as inactive or inconclusive.

What was measured:
[1] = qHTS for Inhibitors of the Functional Ribonucleoprotein Complex (vRNP) of Lassa (LASV) Arenavirus: LASV Primary Screen - GLuc reporter signal (AID 1347082; calls by dose curve; tested in HEK293 reporter line; further: series mostly up to about 57 µM; nearly all actives have a fitted effect of over 60% in size)
[2] = qHTS for Inhibitors of the Functional Ribonucleoprotein Complex (vRNP) of Lassa (LASV) Arenavirus: Viability assay - alamar blue signal for LASV Primary Screen (AID 1347083; calls by dose curve; tested in HEK293 reporter line; further: series mostly up to about 57 µM; nearly all actives have a fitted effect of over 80% in size)
[3] = qHTS for Inhibitors of the Functional Ribonucleoprotein Complex (vRNP) of Lymphocytic Choriomeningitis Arenaviruses (LCMV): Viability assay - alamar blue signal for LCMV Primary Screen (AID 1347085; calls by dose curve; tested in HEK293 reporter line; further: series mostly up to about 57 µM; nearly all actives have a fitted effect of over 80% in size)
[4] = target: Nucleoprotein (Lymphocytic choriomeningitis virus (strain Armstrong)) (UniProt P09992); assay: qHTS for Inhibitors of the Functional Ribonucleoprotein Complex (vRNP) of Lymphocytic Choriomeningitis Arenaviruses (LCMV): LCMV Primary Screen - GLuc reporter signal (AID 1347086; calls by dose curve; further: series mostly up to about 57 µM; nearly all actives have a fitted effect of over 70% in size)
[5] = qHTS of pediatric cancer cell lines to identify multiple opportunities for drug repurposing: Primary screen for TC32 cells (AID 1347089); further: nearly all actives have a fitted effect of over 60% in size
In short: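 A viability screen of TC32 cells was run over 48 h, with primary MIPE doses spanning 0.78 nM–46 µM and NPC doses 0.59 nM–46 µM. ATP luminescence (CellTiter-Glo) served as the read-out.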

[6] = qHTS of pediatric cancer cell lines to identify multiple opportunities for drug repurposing: Primary screen for DAOY cells (AID 1347090); further: series mostly up to about 46 µM; nearly all actives have a fitted effect of over 55% in size
In short: (§1)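 Cell viability, CellTiter-Glo luminescence; 500-1,000 cells/well, 8- or 11-point titration, 48 h compound exposure at 37 degrees C, 5% CO2. Controls: DMSO neutral, bortezomib 2.3 µM final as positive.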

[7] = qHTS of pediatric cancer cell lines to identify multiple opportunities for drug repurposing: Primary screen for SJ-GBM2 cells (AID 1347091)
In short: as §1

[8] = qHTS of pediatric cancer cell lines to identify multiple opportunities for drug repurposing: Primary screen for A673 cells (AID 1347092); further: nearly all actives have a fitted effect of over 45% in size
In short: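 Titration-based qHTS on A673 cells: MIPE compounds spanned 11 points (0.78 nM to 46 µM final), NPC compounds 8 points (0.59 nM to 46 µM final). Viability after 48 h was measured by ATP luminescence.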

Measured: Potency

Sequence of Nucleoprotein (Lymphocytic choriomeningitis virus (strain Armstrong)) (P09992 whole entry, looked up): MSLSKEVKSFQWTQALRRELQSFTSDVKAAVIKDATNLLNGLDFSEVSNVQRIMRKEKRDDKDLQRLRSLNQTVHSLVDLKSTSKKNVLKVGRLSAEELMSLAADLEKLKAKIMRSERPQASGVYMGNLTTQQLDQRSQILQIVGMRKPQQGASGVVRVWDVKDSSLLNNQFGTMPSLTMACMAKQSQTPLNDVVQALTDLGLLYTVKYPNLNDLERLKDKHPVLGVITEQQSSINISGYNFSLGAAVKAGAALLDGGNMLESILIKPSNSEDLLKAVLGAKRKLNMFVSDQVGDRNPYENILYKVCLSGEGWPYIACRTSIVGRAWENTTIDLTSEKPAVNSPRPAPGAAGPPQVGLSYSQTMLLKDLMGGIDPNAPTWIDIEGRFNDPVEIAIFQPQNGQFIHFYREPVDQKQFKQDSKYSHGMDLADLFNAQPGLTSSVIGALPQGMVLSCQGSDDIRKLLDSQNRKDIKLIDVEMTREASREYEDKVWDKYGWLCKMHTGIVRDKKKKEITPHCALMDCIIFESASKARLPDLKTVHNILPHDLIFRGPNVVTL

CCN(CCO)CCn1c(Cc2ccccc2)nc2c1c(=O)n(C)c(=O)n2C
inactive: all assays above

CC(=O)OCC1=C(C(=O)O)N2C(=O)[C@@H](N)[C@H]2SC1
inactive: all assays above

COc1c2c(cc3c1OCO3)CCN(C)C2
inactive: all assays above

COP(=S)(OC)Oc1ccc(S(=O)(=O)N(C)C)cc1
inactive: all assays above

C[C@H]1[C@@H]2Cc3ccc(O)cc3[C@@]1(C)CCN2C
inactive: all assays above

Nc1ccccc1C(=O)O
inactive: all assays above

CCCOC(=O)c1cncn1C(C)c1ccccc1 (configuration not stated)
inactive: all assays above

COP(=S)(OC)Oc1ccc(SC)c(C)c1
not listed: [7]
inactive: all other assays above

C[C@H](N)C(=O)c1ccccc1
inactive: all assays above

C=CCN1C[C@H](C)N([C@H](c2ccc(C(=O)N(CC)CC)cc2)c2cccc(OC)c2)C[C@H]1C
inactive: all assays above

CCC(C)C(C)(COC(N)=O)COC(N)=O (configuration not stated)
inactive: all assays above

CC(C)NC(C)C
inactive: all assays above

CN(C)CCc1c[nH]c2cccc(OP(=O)(O)O)c12
inactive: all assays above

CN1C(=O)NC(=O)C(C)(C2=CCCCC2)C1=O (configuration not stated)
inactive: all assays above

Nc1nc(N)nc(NC2CC2)n1
inactive: all assays above

CCN[C@H](C)Cc1cccc(C(F)(F)F)c1
inactive: all assays above

Nc1ccc([As](=O)(O)O)cc1
inactive: all assays above

ClCCN1CCCC1
inactive: all assays above

O=C(N/N=C/c1ccc([N+](=O)[O-])o1)c1cc([N+](=O)[O-])cc([N+](=O)[O-])c1O
inactive: all assays above

c1ccc(CN2CCNCC2)cc1
not listed: [7]
inactive: all other assays above

COC(=O)[C@@H](N)CCCN/C(N)=N/[N+](=O)[O-]
inactive: all assays above

CCOC(=O)CC(SP(=S)(OC)OC)C(=O)OCC (configuration not stated)
inactive: all assays above

C[N+]1(CCF)[C@@H]2CC[C@H]1CC(OC(=O)C(O)(c1ccccc1)c1ccccc1)C2 (some centres not stated)
not listed: [7]
inactive: all other assays above

COc1ccc2c3c1O[C@H]1[C@H](O)CC[C@H]4[C@@H](C2)N(C)CC[C@@]341
inactive: all assays above

NC(=O)CS(=O)C(c1ccccc1)c1ccccc1 (configuration not stated)
inactive: all assays above
